Measured values reported in PubChem BioAssay AID1508600 (Functional Genomics Laboratory (NCATS/FGL), 2020).
Among all 53,000 sequences or so, about 3,700 (7%) were called active.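 How the source made its calls: active means gene knockdowns whose robust z-score for IL-1 alpha signal is at least 2 or at most -2, so actives lie on both sides; inactive means the rest.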 This excerpt belongs to a sample that is enriched for actives.

Experiment: Components of the Cytosolic LPS Sensing Pathway: Gene Identification via Genome-wide siRNA Screen;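 further: robust z of the log signal after scaling to non-targeting control siRNA wells of the plate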
Conditions: RAW264.7 macrophages, IL-1a HTRF, actives lie on both sides, screened at 100 nM (by protocol), cells primed 5 h with Pam3CSK4 first
Outline: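 Using IL-1a HTRF as read-out, the screen measured release from RAW264.7 cells after 48h siRNA knockdown (100 nM), 5 h Pam3CSK4 priming and 24 h cytosolic LipidA. Values were expressed relative to negative-control wells as robust z-scores.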
With CCAAUGUUGGCAUUAUGUUTT against Fah the z-score was -0.354 (inactive). With GCUGUUACUCUUAAACAAATT against Pdhx the z-score was 0.254 (inactive). With GGCACAUUGCUGAAGCCCATT against Aldoa the z-score was -2.42 (active). With GCUUCAUGAUGAAUCACCUTT against Otulinl the z-score was -2.1 (active). With GCUCAUCUCCUUGAAUUCATT against Agbl5 the z-score was 0.31 (inactive). With CCCUUCUCUGAUUGUCUGATT against Lce3b the z-score was -0.452 (inactive). For GCAUGUUUCUAAACUUAGUTT against Sh3rf2, the z-score was -0.432 (inactive). With GCUUACCUGCUGUCUUAAUTT against F630003A18Rik the z-score was 0.42 (inactive). With GGCCUGGAUGAAUGAAAAGTT against Gins4 the z-score was 0.665 (inactive). With GGAAAUAUAUCUGAAAGGGTT against Sphkap the z-score was 0.514 (inactive). In the case of GCACUCAAGACCUGUAUGATT against Cldn18, the z-score is reported as 0.627 (inactive). For GCACAUCGGCCUUAAGUCATT against Supt4a, the z-score was -0.833 (inactive). For GGAUGUGAUUGAUAUUGAATT against Cul7, the z-score was 1.63 (inactive). For GGUUAUUUCUCUCUCCCUATT against Creld1, the z-score was 0.524 (inactive). For GGCUUUGGUCAAGGAGAAGTT against Pias4, the z-score was -1.32 (inactive). For GCCGACUCAUGGUUUAGAATT against Tmem18, the z-score was -0.0972 (inactive). In the case of CCGUGAAAAUCAGUAAUUATT against Cacybp, the z-score is reported as -0.546 (inactive). With GCCUGGCUAGAAAUGUGGUTT against Fpr3 the z-score was 3.19 (active). For GCUCUGUUAAGGAAGAACATT against Safb2, the z-score was 2.02 (active). For CCUUUUUGAGGAAUUUGGATT against Scaf8, the z-score was -0.0964 (inactive). For GGAGAGUAUCAGCAAUGAATT against Impg2, the z-score was 1.02 (inactive). In the case of GGGCAGAGUGAUGUUGUCATT against Gsdmd, the z-score is reported as -3.34 (active). In the case of GGCCUUGUAUCUCUUUACATT against Hdgf, the z-score is reported as 0.425 (inactive). In the case of CGCAUCAUAAUGAUUGUGATT against Matn2, the z-score is reported as -0.269 (inactive). For GGUAUAGCGGUGCAUGUCATT against Bmp8a, the z-score was -0.823 (inactive). In the case of GGCCGCCAUUUUGGCAAGATT against Fbxo27, the z-score is reported as 3.41 (active). For GGCCUUCGAAAUAAUUCUGTT against Ppp1r14d, the z-score was -0.605 (inactive). With GCAAGUCCUCUACCUUCUCTT against Vmn1r210 the z-score was -1.65 (inactive). In the case of GGUCAUCGUGUGCAACCUCTT against Zcchc3, the z-score is reported as -3.24 (active). With CGUUGUAUGCUAGUACUGATT against Olfr1501 the z-score was -1.17 (inactive). For GCAGAGUUACAAGCUUUUATT against Diaph3, the z-score was -4.98 (active). With GCGAAUAUCCAACCUAUCUTT against Itgb7 the z-score was -0.687 (inactive). For GGUGAAAGAGAAGACUGAATT against Aimp1, the z-score was -0.418 (inactive). In the case of GCGUGAGGAUGUAGACUACTT against Mmp12, the z-score is reported as 0.699 (inactive). In the case of “GCUCUAAAACUGUGUACUCTT against 4930579K19Rik”, the z-score is reported as -0.167 (inactive). For GGGCUAAGGACAGAAUUACTT against Tusc2, the z-score was -0.0196 (inactive). For “GGUUUGCCUAUUUUUUCUUTT against Trmt10c”, the z-score was 1.9 (inactive). With GGCUGAAAGUGAAGAAACGTT against Srp68 the z-score was -2.11 (active). With GCCGAUGAUACCAAACCGATT against Oser1 the z-score was 0.151 (inactive). In the case of ACUGUUUAAUCACUGUGGUTT against Olfr891, the z-score is reported as -0.994 (inactive). In the case of GGAGGACUCUGCUUCCAUATT against Pwwp3b, the z-score is reported as -0.848 (inactive). With GCCUUAAGUGUUCAUGUAATT against Vhl the z-score was -0.872 (inactive). In the case of GGUUUUAGGAUCCUAGAAGTT against Ap1s1, the z-score is reported as 0.957 (inactive). In the case of CCUUCUUGAAAACUCCAAGTT against Lum, the z-score is reported as -0.862 (inactive). For GGAGACUGUCAUGGCUGUGTT against Olfr397, the z-score was -1.84 (inactive). For GGGCCACUGCCAAAUACUATT against 2510009E07Rik, the z-score was 3.33 (active). With GCUCCUUGGGCGAUUUCAGTT against Aggf1 the z-score was 0.265 (inactive). For GGAUGGAGACCUCUCCUUUTT against Guca2a, the z-score was 1.36 (inactive). With GGCAGAGAGAUGUUACAAGTT against Ccl8 the z-score was 0.408 (inactive). For GGUGUUGGAGACCAUGGAUTT against Clcn6, the z-score was 0.829 (inactive). For GGUUUUCUUUUCUUCUGCCTT against Aar2, the z-score was -1.11 (inactive). In the case of CGAGAUGUUUAUUCAACAUTT against Tcf23, the z-score is reported as -0.431 (inactive). In the case of GGGAAAAACACUUCUCACUTT against Slc35e2, the z-score is reported as -0.238 (inactive). In the case of “GGAAAUUGUGAGAAGAACUTT against Slx4ip”, the z-score is reported as 2.33 (active). In the case of CGUCCUAGGAAUCUACUUUTT against Itgad, the z-score is reported as 2.63 (active). For GCUGUUAACUAUCUGGAUATT against Prokr1, the z-score was 0.59 (inactive). With GUAUGGAUGUGGAAGCCUCTT against Olfr1417 the z-score was -0.77 (inactive). In the case of GGCUCUGUGUUGGUAAUGATT against Yipf1, the z-score is reported as -0.538 (inactive). With GGAUAAGGACCUCUUCUCUTT against Ubl7 the z-score was -1.41 (inactive). With GGUCUUCGACACCAUUAACTT against Wipi2 the z-score was 0.947 (inactive). With CCUGGCAGAGCAUUAUCUATT against Tmem201 the z-score was 0.558 (inactive). In the case of GGGCUUUGUGCCCAACAUGTT against Rtcb, the z-score is reported as 0.278 (inactive). In the case of CCUUAAGGAACUAGGAUUCTT against Lgr5, the z-score is reported as 1.05 (inactive). With GCUGUACAGUCAAUACCUGTT against Abhd17a the z-score was 1.2 (inactive). In the case of CGAGAAUACCAAACUCGUGTT against Usp17ld, the z-score is reported as -0.255 (inactive). With GGCAGGAUAUGUAUUCUGATT against Tmem121b the z-score was 1.15 (inactive). In the case of GCGGCCUGUGAGAGUUUAUTT against Pcyt1a, the z-score is reported as 3.4 (active). In the case of GGGUCACGGGAACUCAAAATT against Mlf1, the z-score is reported as -0.608 (inactive). With GGUGUCAUUCACAAAAACUTT against Csnk1g1 the z-score was -1.09 (inactive). In the case of CGGAGUUGAGCCAGAAAAATT against Fbxo31, the z-score is reported as -0.777 (inactive). With GCUAGUUAAGAGGAGGCUGTT against Nob1 the z-score was -0.252 (inactive). With CCGUUAGAGCUGUUAUUUUTT against Olfr556 the z-score was 0.959 (inactive). In the case of GCCGAGGCUGUUGUGUUGATT against Gpaa1, the z-score is reported as -1.04 (inactive). In the case of GGUAGAAGCAGAGUUACCATT against Spata32, the z-score is reported as -1.64 (inactive). In the case of GGUAUGUAGGAAUUACAGUTT against AI606181, the z-score is reported as 2.49 (active). For GGUGUACUCUGUUCCCAUGTT against Psmb6, the z-score was -1.54 (inactive). For GCAGAAGUCGAGCUAUGUUTT against Zfp365, the z-score was -1.21 (inactive). With GGUCUGUGAGGAACAAAAGTT against Ccnd2 the z-score was -2.26 (active). For GGGCUGGAGUCUGAUACAUTT against Rbm5, the z-score was 3.39 (active). In the case of GGUUCUGGAUUUCUGUUUUTT against Phf24, the z-score is reported as -1.38 (inactive). For CCCAUCAGACUUUGACCGUTT against Lbh, the z-score was -1.45 (inactive). In the case of GGGUUCUGCAUGUUGAUUCTT against Chm, the z-score is reported as -0.853 (inactive). In the case of GGGAGGAGAGGACAAAUUATT against Ywhae, the z-score is reported as 1.66 (inactive). With GGAAACAGGUCUGUCCCAATT against Ankle1 the z-score was -2.22 (active). In the case of GGCCACCUAUGAUGGAAAUTT against Kdelr2, the z-score is reported as -0.379 (inactive). In the case of CCCUCUAUCCUUAAACCAUTT against Erg28, the z-score is reported as -0.549 (inactive). With GGAUCAACGAGGUAAAGUCTT against Itga8 the z-score was 0.101 (inactive). With “CCAUACAGAGGUGACAGUUTT against Olfr816” the z-score was -0.23 (inactive). In the case of GCAGAUCAGUUGGUACAAGTT against Acss3, the z-score is reported as 0.0616 (inactive). With AAACAGUCAUUUCCUAUAGTT against Olfr1502 the z-score was -2.04 (active). In the case of GCCUUUGCAUGGCAGUCUATT against Zfp825, the z-score is reported as -0.716 (inactive). With GCGUAUGUACCGAUGGCAGTT against Mocs2 the z-score was 0.871 (inactive). For CCCAUCAUUCCUUUCUUACTT against Ndfip2, the z-score was 0.193 (inactive). For CGGUUCUGGGAAUUCUUUGTT against Olfr624, the z-score was -2.11 (active). In the case of GCCACCCACCUAAAAUCAATT against Rcsd1, the z-score is reported as -0.216 (inactive). With GGUGUUUACUUCCUCAGAATT against Slc9b2 the z-score was -0.373 (inactive). With GGGAGCUGAACACAAACACTT against Trav3-3 the z-score was 0.191 (inactive). In the case of GGUAUGACUUGCUCUUUAUTT against Rnpep, the z-score is reported as -0.881 (inactive). For GGAAAGAGUCAUGGAAAUATT against Supt16, the z-score was 0.55 (inactive). In the case of CCUAAGGUACCAUUUUAAATT against Clp1, the z-score is reported as 0.225 (inactive). With CCAGGCCAAAUCUCACAAUTT against A730008H23Rik the z-score was -2.2 (active). For GGACAACAUGAACUGUCAGTT against Snrpd3, the z-score was -2.74 (active). For GGUACAGAAACAGUUAGUUTT against Olfr432, the z-score was 0.328 (inactive). In the case of GCUUGGAAGGGACUUCAAUTT against Trp73, the z-score is reported as 2.97 (active). With GGUCCUCAAGAUCUUUGUGTT against Extl1 the z-score was 0.0445 (inactive). With GGAAUUAUCUUCAUCCCUGTT against Abhd10 the z-score was -4.79 (active). For GGAUGGAGAGAACUACUUATT against Gltpd2, the z-score was 0.999 (inactive). For GGAGAAGAGAAUAGAAGAATT against Ren1, the z-score was -0.0528 (inactive).
